“And” between values parts separate entries of the source, which are not always exact repeats. Equal values may be shown once. Records with an inconclusive call do not appear. The source made the active and inactive calls. Unless noted, calls come from the whole dose curve; as a rule, active = well fitted curve in the direction sought with a large enough effect in the repeat runs; inconclusive = weak or mixed curves; inactive = no such curve, though single readings can be large; an effect the other way counts as inactive or inconclusive.

The record followed here is PubChem BioAssay (Tox21).

Experiment [1] in a line: qHTS assay to test for compound auto fluorescence at 535 nm (green) in HEK293 cells (AID 720680). A general note: qHTS replaces the single test concentration by a dilution series.
Experiment [2] in a line: qHTS assay to test for compound auto fluorescence at 460 nm (blue) in HEK293 cell free culture (AID 720681). The essentials: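 Compounds were added to cell-free DMEM with 10% FBS and fluorescence read directly. The blue channel used 405 nm excitation and 460 nm emission, with triamterene as the reference fluorophore.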
The nature of experiment [3]: qHTS assay to test for compound auto fluorescence at 535 nm (green) in HEK293 cell free culture (AID 720682). Put shortly: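 Measurement is a direct plate read of green fluorescence (485 nm in, 535 nm out) after compound addition to serum-supplemented DMEM lacking cells, with fluorescein used to express intensities.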
The nature of experiment [4]: qHTS assay to test for compound auto fluorescence at 590 nm (red) in HEK293 cell free culture (AID 720683). Put shortly: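 Cell-free wells of DMEM with 10% FBS received compound, and intrinsic fluorescence was read at excitation/emission 540/590 nm. Values expressed as equivalence to Rose Bengal sodium.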
Experiment [5] is described as follows: qHTS assay to test for compound auto fluorescence at 590 nm (red) in HepG2 cell free culture (AID 720684). The essentials: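 Rose Bengal sodium served as the reference for red signal. Test compounds were dispensed into serum-containing MEM (10% FBS) without cells, and plates were read at 540/590 nm.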
The nature of experiment [6]: qHTS assay to test for compound auto fluorescence at 460 nm (blue) in HepG2 cell free culture (AID 720685). Put shortly: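 Cell-free plates of MEM plus 10% FBS received 23 nL compound or DMSO vehicle; blue-channel (405/460 nm) intensity scored against triamterene as reference fluorophore.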
Experiment [7] in a line: qHTS assay to test for compound auto fluorescence at 535 nm (green) in HepG2 cell free culture (AID 720686).
A short description of experiment [8]: qHTS assay to test for compound auto fluorescence at 460 nm (blue) in HepG2 cells (AID 720687). The essentials: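 HepG2 cells in MEM with 10% FBS, attached overnight at 37 C, were exposed to compound or DMSO for 1 hr at 37 C, 5% CO2. Blue fluorescence was read at 405/460 nm, with triamterene as reference fluorophore.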
For experiment [9], the target named is Glucocorticoid receptor (Homo sapiens) (UniProt P04150). The experiment can be described thus: qHTS assay to identify small molecule agonists of the glucocorticoid receptor (GR) signaling pathway (AID 720691; active = well fitted activation curve with a large enough effect in the signal ratio in the repeat runs, not every such curve was filed as active; the % refers to the signal ratio; note: potency is the fitted concentration of half-maximal effect). The essentials: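 A HeLa cervical cancer line expressing GR and a glucocorticoid response element-driven beta-lactamase gene is treated with compounds for 18 h; LiveBLAzer B/G FRET substrate is then applied and fluorescence read.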
Glucocorticoid receptor (Homo sapiens), sequence (P04150 whole entry, looked up): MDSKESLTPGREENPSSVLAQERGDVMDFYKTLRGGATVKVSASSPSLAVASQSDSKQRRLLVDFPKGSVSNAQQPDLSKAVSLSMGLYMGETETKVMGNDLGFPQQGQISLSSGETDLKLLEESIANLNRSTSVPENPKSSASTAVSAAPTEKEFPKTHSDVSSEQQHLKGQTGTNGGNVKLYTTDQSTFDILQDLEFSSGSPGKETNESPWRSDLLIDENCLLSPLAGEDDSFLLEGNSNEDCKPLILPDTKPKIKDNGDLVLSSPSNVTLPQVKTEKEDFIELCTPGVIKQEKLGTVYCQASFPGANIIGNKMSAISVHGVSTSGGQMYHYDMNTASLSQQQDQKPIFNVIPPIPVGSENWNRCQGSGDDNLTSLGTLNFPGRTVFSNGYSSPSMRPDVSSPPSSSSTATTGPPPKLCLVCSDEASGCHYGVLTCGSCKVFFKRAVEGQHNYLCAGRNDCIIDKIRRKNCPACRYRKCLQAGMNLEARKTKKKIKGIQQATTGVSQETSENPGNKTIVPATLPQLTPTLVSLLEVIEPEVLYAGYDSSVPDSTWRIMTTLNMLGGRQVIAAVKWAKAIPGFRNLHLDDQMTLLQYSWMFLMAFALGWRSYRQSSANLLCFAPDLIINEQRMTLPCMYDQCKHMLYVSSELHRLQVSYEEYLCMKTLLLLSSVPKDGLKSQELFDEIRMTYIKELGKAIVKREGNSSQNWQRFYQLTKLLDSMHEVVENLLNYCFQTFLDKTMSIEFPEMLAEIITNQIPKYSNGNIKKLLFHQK

The target is the same in experiment [10]. The experiment can be described thus: qHTS assay to identify small molecule antagonists of the glucocorticoid receptor (GR) signaling pathway (AID 720692; active = well fitted inhibition curve with a large enough effect in the signal ratio in the repeat runs, not every such curve was filed as active; the % refers to the signal ratio; note: potency is the fitted concentration of half-maximal effect). The essentials: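 GRE-bla HeLa line, dex-stimulated (5 nM final). Compound exposure 18 h, 37 C. Beta-lactamase FRET read after 2 h RT substrate.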
Experiment [11] can be described thus: qHTS assay to identify small molecule antagonists of the glucocorticoid receptor (GR) signaling pathway - cell viability counter screen (AID 720693). Note: nearly all actives have a fitted effect of over 55% in size.
A short description of experiment [12]: qHTS assay for identifying genotoxic compounds that show differential cytotoxicity against isogenic chicken DT40 cell lines with known DNA damage response pathways - wild type cell line (AID 743012). Note: nearly all actives have a fitted effect of over 60% in size. Note: potency is the fitted concentration of half-maximal effect. The essentials: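 300 wt DT40 cells/well; cpd (DMSO) pintool-transferred after ~0.5 h at 37 C/5% CO2; 40 h incubation; CellTiter-Glo added, 30 min RT; luminescence read.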

The nature of experiment [13]: qHTS assay for identifying genotoxic compounds that show differential cytotoxicity against isogenic chicken DT40 cell lines with known DNA damage response pathways - Rev3 mutant cell line (AID 743014). Note: nearly all actives have a fitted effect of over 55% in size. Note: potency is the fitted concentration of half-maximal effect.
The nature of experiment [14]: qHTS assay for identifying genotoxic compounds that show differential cytotoxicity against isogenic chicken DT40 cell lines with known DNA damage response pathways - Rad54/Ku70 mutant cell line (AID 743015). Note: nearly all actives have a fitted effect of over 60% in size. Note: potency is the fitted concentration of half-maximal effect.
Experiment [15] in a line: qHTS assay to identify small molecule antagonists of the androgen receptor (AR) signaling pathway - cell viability counter screen (AID 743033; note: nearly all actives have a fitted effect of over 45% in size).
In experiment [16] the target is Androgen receptor (Homo sapiens) (UniProt P10275). The experiment can be described thus: qHTS assay to identify small molecule antagonists of the androgen receptor (AR) signaling pathway (AID 743035; active = well fitted inhibition curve with a large enough effect in the signal ratio in the repeat runs, not every such curve was filed as active; the % refers to the signal ratio). Put shortly:
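In this cell-based reporter screen, compounds were tested in concentration series against R1881-activated HEK293 cells expressing beta-lactamase under UAS control; after 16 h at 37C, FRET substrate was added and fluorescence read 2 h later.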

The target is the same in experiment [17]. The experiment can be described thus: qHTS assay to identify small molecule agonists of the androgen receptor (AR) signaling pathway (AID 743036; active = well fitted activation curve with a large enough effect in the signal ratio in the repeat runs, with a control signal flat, not every such curve was filed as active; the % refers to the signal ratio). Put shortly:
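Beta-lactamase under UAS control, stably integrated in HEK293 GripTite cells, reports receptor activation. After 16 h compound treatment, cells received FRET substrate for 2 h at room temperature before fluorescence reading.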

Experiment [18] can be described thus: qHTS assay to identify small molecule antagonists of the androgen receptor (AR) signaling pathway using the MDA cell line - cell viability counter screen (AID 743041; note: nearly all actives have a fitted effect of over 45% in size). Put shortly: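 Cytotoxicity counter screen: MDA-kb2 AR-luc cells, compound + R1881, 16 h, 37C, 0% CO2; CellTiter-Fluor added at 15.5 h, fluorescence read after 30 min.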
For experiment [19], the target named is Androgen receptor (Homo sapiens) (UniProt P10275). Put plainly: qHTS assay to identify small molecule antagonists of the androgen receptor (AR) signaling pathway using the MDA cell line (AID 743042; note: nearly all actives have a fitted effect of over 55% in size). Put shortly: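 MDA-kb2 breast carcinoma cells carrying MMTV-luciferase (AR/GR responsive) were co-treated with compounds and the agonist R1881 for 16 h at 37C. Inhibition read as ONE-Glo luminescence; CellTiter-Fluor fluorescence measured in parallel for cytotoxicity.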
Androgen receptor (Homo sapiens), sequence (P10275 whole entry, looked up): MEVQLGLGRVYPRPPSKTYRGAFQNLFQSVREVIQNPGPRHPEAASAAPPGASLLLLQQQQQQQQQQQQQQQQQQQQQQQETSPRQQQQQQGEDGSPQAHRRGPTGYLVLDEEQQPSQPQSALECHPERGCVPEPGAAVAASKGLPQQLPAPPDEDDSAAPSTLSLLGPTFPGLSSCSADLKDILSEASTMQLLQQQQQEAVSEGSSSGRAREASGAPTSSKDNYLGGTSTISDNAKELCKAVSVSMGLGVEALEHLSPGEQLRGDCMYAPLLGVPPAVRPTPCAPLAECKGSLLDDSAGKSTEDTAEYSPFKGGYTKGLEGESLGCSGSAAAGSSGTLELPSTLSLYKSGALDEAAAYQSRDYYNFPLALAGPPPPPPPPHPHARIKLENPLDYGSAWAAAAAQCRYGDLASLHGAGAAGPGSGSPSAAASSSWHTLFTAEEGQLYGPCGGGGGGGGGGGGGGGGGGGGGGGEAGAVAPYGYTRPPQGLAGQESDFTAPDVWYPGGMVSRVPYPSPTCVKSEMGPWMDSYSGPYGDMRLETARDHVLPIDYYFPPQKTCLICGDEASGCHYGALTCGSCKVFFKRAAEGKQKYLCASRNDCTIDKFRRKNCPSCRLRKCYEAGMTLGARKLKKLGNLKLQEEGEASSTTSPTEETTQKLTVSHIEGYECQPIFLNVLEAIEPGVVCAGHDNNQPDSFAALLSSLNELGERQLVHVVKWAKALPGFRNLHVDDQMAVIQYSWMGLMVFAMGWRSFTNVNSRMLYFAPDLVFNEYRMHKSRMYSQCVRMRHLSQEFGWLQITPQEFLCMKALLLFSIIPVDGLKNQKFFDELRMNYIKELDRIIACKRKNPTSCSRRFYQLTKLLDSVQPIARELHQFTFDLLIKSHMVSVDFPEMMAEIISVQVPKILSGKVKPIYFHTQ

Experiment [20] in a line: qHTS assay to identify small molecule antagonists of the thyroid receptor (TR) signaling pathway - cell viability counter screen (AID 743064). Note: nearly all actives have a fitted effect of over 50% in size. Note: potency is the fitted concentration of half-maximal effect. The essentials: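 Compounds were tested on GH3.TRE-Luc cells in the presence of T3 at 1 nM final. Following 23.5 h at 37 °C, cell viability was quantified by CellTiter-Fluor.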

Consider `CCC[C@H](N[C@@H](C)C(=O)N1[C@H](C(=O)O)C[C@@H]2CCCC[C@@H]21)C(=O)OCC`, for which the Potency entry in experiment [1], in experiment [2], in [3], in [6], in experiment [7] and in experiment [8] was “inactive” each time. For the same compound, the Potency result in [9], in experiment [10], in experiment [11], in [12], in experiment [13] and in experiment [14] was “inactive” in each case. For the same compound, the Potency entry in experiment [15] was “inactive”. Also, the compound was classed as inactive in experiment [4] and in experiment [5].
As for `CCC(C)(Oc1ccc(C2(c3ccc(OC(C)(CC)C(=O)O)cc3)CCCCC2)cc1)C(=O)O` (configuration not stated), the Potency entry in experiment [1], in experiment [2], in experiment [3], in [6], in experiment [7] and in experiment [8] was “inactive” in each case. The Potency entry in experiment [9], in experiment [10], in [11], in experiment [12], in experiment [13] and in [14] was “inactive” in each case. The Potency result in experiment [15], in [16], in experiment [17], in experiment [18], in experiment [19] and in experiment [20] was “inactive” each time. Moreover, the compound was called inactive in experiment [4] and in experiment [5].
As to `CCOC(=O)C(C)C(C)=O` (configuration not stated), the Potency entry in [1], in experiment [2], in experiment [3], in experiment [6], in [7] and in experiment [8] was “inactive” in each case. Also, the Potency result in experiment [9], in [11], in experiment [12], in [13], in [14] and in experiment [15] was “inactive” in each case. Moreover, the Potency entry in [18] and in [20] was “inactive” each time. Further, the compound was called inactive in experiment [4] and in experiment [5].
As to `O=C(O)CP(=O)(O)O`, the Potency entry in experiment [1], in experiment [2], in [3], in experiment [6], in [7] and in experiment [8] was “inactive” in each case. In addition, the Potency result in experiment [9], in experiment [10], in experiment [11], in experiment [12], in [14] and in experiment [15] was “inactive” in each case. In addition, the Potency result in experiment [18] and in [20] was “inactive” in each case. Besides, the compound was classed as inactive in [4] and in [5].
Take `Cc1cccc(O)c1C`: the Potency entry in experiment [1], in [2], in [3], in experiment [6], in experiment [7] and in experiment [8] was “inactive” throughout. Moreover, the Potency result in [9], in [10], in [11], in [12], in [14] and in [15] was “inactive” in each case. In addition, the Potency result in [18] and in experiment [20] was “inactive” throughout. The compound was called inactive in experiment [4] and in experiment [5].
On to `O=C1NCC2(CCN(CCc3ccccc3)CC2)O1`, for which the Potency entry in [1], in [2], in [3], in [6], in [7] and in experiment [8] was “inactive” each time. Moreover, the Potency entry in experiment [9], in experiment [10], in [15], in experiment [18] and in experiment [20] was “inactive” in each case. For the same compound, the result in experiment [4] and in experiment [5] was inactive.
Regarding `NC(N)=NC(=O)Cc1c(Cl)cccc1Cl`, the Potency entry in experiment [1], in experiment [2], in experiment [3], in [6], in experiment [7] and in experiment [8] was “inactive” each time. Moreover, the Potency result in experiment [9], in experiment [11], in experiment [14] and in experiment [15] was “inactive” in each case. For the same compound, the compound was classed as inactive in experiment [4] and in [5].
Take `CC1=C(C=O)C(C)(C)CC=C1`: the Potency entry in experiment [1], in experiment [2], in experiment [3], in experiment [6], in experiment [7] and in experiment [8] was “inactive” throughout. In addition, the Potency entry in [9], in [10], in experiment [11], in [12], in experiment [13] and in experiment [14] was “inactive” throughout. The Potency entry in experiment [15] and in experiment [20] was “inactive” each time. Also, the call in experiment [4] and in experiment [5] was inactive.
As for `CC(N)=O`, the Potency entry in [1], in experiment [2], in experiment [3], in [6], in experiment [7] and in experiment [8] was “inactive” each time. The Potency result in experiment [9], in experiment [10], in experiment [11], in [12], in experiment [13] and in experiment [14] was “inactive” throughout. Further, the Potency entry in [15] and in experiment [20] was “inactive” throughout. In addition, the result in experiment [4] and in [5] was inactive.
For `C=CC(=O)OCCCCCCOC(=O)C=C`, the Potency entry in experiment [1], in experiment [2], in [3], in [6], in experiment [7] and in [9] was “inactive” throughout. The Potency entry in experiment [18] is “inactive”. In addition, the outcome in experiment [4] and in experiment [5] was inactive. Further, the Potency was 39.4 µM (active) and 43.6 µM (active) in [10]; 24.3 µM (active) in experiment [12]; 55.1 µM (active) and 30.6 µM (active) in experiment [13]; 69.4 µM (active) and 24.3 µM (active) in experiment [14]; 55.1 µM (active) and 54.5 µM (active) in experiment [20].
Take `COC(=O)c1cccc(C(=O)OC)c1`: the Potency result in experiment [1], in experiment [2], in [3], in [6], in experiment [7] and in [11] was “inactive” in each case. Also, the Potency entry in experiment [12], in [14], in experiment [15], in [16], in experiment [17] and in experiment [18] was “inactive” throughout. Besides, the Potency result in experiment [19] and in experiment [20] was “inactive” each time. Also, the compound was classed as inactive in experiment [4] and in experiment [5].
Consider `CC(=O)O[C@]1(C(C)=O)CC[C@H]2[C@@H]3C[C@H](C)C4=CC(=O)CC[C@]4(C)[C@H]3CC[C@@]21C`, for which the Potency entry in [1], in experiment [2], in experiment [3], in experiment [6], in experiment [7] and in [11] was “inactive” in each case. Further, the Potency result in experiment [18] and in experiment [20] was “inactive” each time. The compound was called inactive in [4] and in experiment [5]. Besides, the Potency in experiment [9] was 37.9 nM (active) and 21.9 nM (active); in experiment [12] it was 5.31 µM (active); in experiment [13], 3.76 µM (active) and 4.85 µM (active); in experiment [14] it was 8.41 µM (active) and 21.7 µM (active).
Consider `CC(=O)CC(C)=O`, for which the Potency entry in experiment [1], in experiment [2], in experiment [3], in experiment [6], in experiment [7] and in [11] was “inactive” each time. Moreover, the Potency result in [12], in experiment [13], in experiment [14], in experiment [15], in experiment [18] and in [20] was “inactive” throughout. The compound was classed as inactive in experiment [4] and in experiment [5].
On to `COc1ccc(COC(C)=O)cc1`, for which the Potency result in experiment [1], in [2], in [3], in experiment [6], in experiment [7] and in experiment [11] was “inactive” throughout. Besides, the Potency entry in experiment [12], in experiment [13], in experiment [14], in experiment [15], in experiment [18] and in [20] was “inactive” each time. Besides, the outcome in experiment [4] and in experiment [5] was inactive.
